Screens (PubChem)
TDP1 cell CPT: DT40-hTDP1 cell growth loss with CPT; chicken DT40 Tdp1-/-;hTDP1 cells + 20 nM CPT, ATP luminescence, 48 h; Potency, µM (doses to about 46.2 µM), inactives show at the top dose activity change, negative = growth inhibition, hits mostly inhibitors; 12% of 420,000 active; note: potency is the fitted concentration of half-maximal effect; nearly all actives have a fitted effect of over 55% in size
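Chicken DT40 Tdp1-/- cells stably complemented with human TDP1 were seeded at 400 cells/well in medium containing 20 nM camptothecin, exposed to pin-transferred compounds, and grown at 37 °C for at least 48 hr. Viability was read as ATP luminescence.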
IL1B secr inh: inhibitors of inflammasome signaling (IL-1 beta secretion) | THP-1 LPS/ATP IL-1B secretion, AlphaLISA, 16 h; hits give low values | 4.7% of 360,000 active | activity change, % at 57.5 µM; in the data active = activity change below about -50%; inconclusive = mostly about -30% to -49%
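THP-1 cells pretreated 1 hr with compounds (up to 57.5 uM final), then stimulated with LPS (250 ng/mL final) plus ATP (1.25 mM final); secreted IL-1B measured by AlphaLISA after 16 hr, decreased signal indicating inhibition.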
HT1080NT lethal: kills 2HG-producing HT-1080-NT fibrosarcoma cells. HT-1080-NT fibrosarcoma viability, CellTiter-Glo ATP luminescence, 48 h. Potency, µM (titrated, usually from 46.1 µM), for inactives: top-dose activity, negative = less viability, hits mostly cytotoxic. 1.6% of 360,000 active;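 note: NT is the 2HG producing partner of a matched IDH1 knockdown line; potency is the fitted concentration of half-maximal effect; 0% = DMSO-treated cells and -100% = media-only wells without cells; nearly all actives have a fitted effect of over 55% in size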
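Fibrosarcoma NT cells, 750 per well in 5% FBS RPMI, were exposed to compound for 48 hours. Viability: CellTiter-Glo luminescence.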
HT1080 IDH1KD tx: HT-1080 IDH1 knockdown cell toxicity (counter line); HT-1080 IDH1 knockdown viability, ATP luminescence, 48 h; Potency, µM (doses to about 46.1 µM), without a hit: top-dose activity, negative = toxicity, most hits filed as cytotoxic; 2% of 360,000 active;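 note: potency is the fitted concentration of half-maximal effect; 0% = DMSO wells and -100% = cell-free medium wells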
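CellTiter-Glo luminescence after 48 h compound exposure at 37 degrees C of IDH1-knockdown HT-1080 cells in 5% FBS RPMI. %Activity scaled between DMSO wells and cell-free media wells, with curves fitted and assigned curve classes.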
TDP1 cell noCPT: qHTS for Inhibitors of human tyrosyl-DNA phosphodiesterase 1 (TDP1): qHTS in cells in absence of CPT; DT40 Tdp1-/- hTDP1 cells, no CPT, ATP luminescence, 48 h; Potency, µM (titrated, usually from 46.2 µM), for inactives: at the top dose activity change, negative = growth inhibition, actives largely listed as inhibitors; 15% of 420,000 active; note: potency is the fitted concentration of half-maximal effect; nearly all actives have a fitted effect of over 55% in size
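Camptothecin absent (DMSO only). Human TDP1-complemented DT40 knockout cells, 400 cells/well, 37 °C for minimum 48 hr; ATP measured via CellTiter-Glo, 30 min dark incubation, luminescence.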
Active calls of the source: *; u = inconclusive; x = no result given; [ ] = remark or other dose. This is a sample that favours compounds with a hit; in the whole collection about 19% have one here. Unless noted, calls come from the whole dose curve; as a rule, active = well fitted curve in the direction sought with a large enough effect; inconclusive = small, poorly fitted or top-dose-only effect, or another doubt; inactive = no such curve, though single readings can be large; an effect the other way counts as inactive or inconclusive. Unless noted, % is set by controls: 0 for no effect and ±100 for the full control effect.

SMILES	TDP1 cell CPT	IL1B secr inh	HT1080NT lethal	HT1080 IDH1KD tx	TDP1 cell noCPT
COc1ccccc1/C=C\C(=O)NCC(=O)N/N=C/c1ccc(O)cc1O	u	71.3	u	9.2µM*	u
COc1ccccc1N1CCN(C(=O)C2CC2)CC1	7.6%	9.3	16.9%	15.9%	-11.0%
O=C(Nc1cccc(C(F)(F)F)c1)c1sc(Cl)nc1C(F)(F)F	16.4µM*	-103.0*	-2.3%	-5.3%	10.3µM*
Cc1ccc(/C=N/NC(=O)NC2CCCCC2)o1	-6.5%	-15.2	-5.6%	-2.4%	u
COc1cccc(N2CCN(Cc3nc4scc(-c5ccccc5)c4c(=O)[nH]3)CC2)c1	5.17µM*	33.0	13µM*	11.6µM*	5.17µM*
CC(C)OC(=O)c1ccc(NC(=O)CSc2nc3ncccc3[nH]2)cc1	8.2µM*	u	-23.1%	-18.8%	13µM*
N#CC(C(=S)Nc1ccccc1)c1nc2ccccc2[nH]1 (stereo unspecified)	5.17µM*	25.9	-8.3%	1.5%	5.17µM*
COc1ccc(N(C(=O)COc2ccc(F)cc2)S(=O)(=O)c2ccc(C)cc2)cc1	-5.2%	0.0	1.5%	2.7%	-12.6%
Cc1c(C)c2ccc(OCC(=O)Nc3ccccc3C(N)=O)cc2oc1=O	7.0%	-0.1	12.8%	7.8%	-0.3%
O=S(=O)(NCCOCC(F)(F)C(F)F)c1ccc2oc3ccccc3c2c1	25.9µM*	-18.7	-14.2%	-22.9%	13µM*
COc1cccc(-n2c(-c3ccccc3F)nc3c(cnn3-c3ccc(C)cc3)c2=O)c1	16.4µM*	x	x	x	11.6µM*
CCOC(=O)c1ccc(NC(=S)N(CCN(C)C)Cc2cccs2)cc1	16.4µM*	19.2	-57.8%	u	u
Cc1nc(-c2cccc(NC(=O)c3ccc(-n4cccn4)cc3)c2)cs1	14.6µM*	-51.5*	4.3%[9.24 µM]	-6.8%	10.3µM*
O=C(Cc1ccc(F)cc1)OCC(=O)c1cc2ccccc2o1	-10.0%	25.1	-0.6%	0.2%	-15.4%
CCNc1ncc2nc(C)c(=O)n(Cc3cccc(OC)c3)c2n1	-1.6%	x	x	x	u
COc1ccc2c(C(=O)c3ccc(C)cc3)n(Cc3ccc(C(N)=O)cc3)[n+]([O-])c2c1	u	2.9	3.5%	2.1%	-24.6%
CCN=C1S/C(=C\c2cn(CC)c3ccccc23)C(=O)N1CC	23.1µM*	-26.4	-18.0%	-17.3%	10.3µM*
Cc1ccc(-c2csc(C(O)c3ccc(F)c(F)c3)n2)cc1C (stereo unspecified)	u	-2.2	u	20.6µM*	u
COc1ccc(NC(=O)CSc2n[nH]c(N)n2)c([N+](=O)[O-])c1	-2.2%	-19.4	14.5%	-5.4%	-4.0%
CC1CCCCC1NS(=O)(=O)c1ccc(S(=O)(=O)NCc2ccncc2)cc1 (stereo unspecified)	6.51µM*	-22.3	-0.4%	u	7.31µM*
Cc1cc(SCC(=O)NCC(c2cccs2)N2CCOCC2)c(C)cc1Br (stereo unspecified)	u	-26.2	-9.5%	-4.8%	18.4µM*
O=C(N/N=C/c1ccco1)c1ccc(NC(=O)c2ccccc2Cl)cc1	-6.6%	-15.7	u	-20.8%	-23.5%
CC(=O)c1cccc(NC(=O)CSc2nc3ccccc3c(=O)n2CCCN2CCOCC2)c1	-20.8%	-11.1	-15.1%	0.0%	u
CCCCCCC(=O)N(O)C1CC(=O)N(c2ccc(C)cc2)C1=O (stereo unspecified)	2.91µM*	-3.7	-14.4%	-7.8%	5.8µM*
O=C(Nc1cc(-c2ccccc2)nn1C1CCCCC1)c1ccc(Cl)cc1	u	-17.6	-17.0%	-14.9%	u
COc1ccc(Cl)cc1N(C(=O)Nc1cccc(Cl)c1)C1=NCC(C)S1 (stereo unspecified)	-16.1%	-11.1	18.5%	13.6%	-26.5%
C[C@@H]1CCCCO[C@H](CN(C)C(=O)CCC(F)(F)F)[C@@H](C)CN([C@H](C)CO)C(=O)c2cc(NC(=O)c3ccncc3)ccc2O1	u	u	-2.6%	-6.6%	u
O=C(Cc1ccc(S(=O)(=O)N2CCCCC2)s1)Nc1ccc(F)c(F)c1	16.4µM*	-5.5	-5.3%	-11.9%	23.1µM*
Cc1cccc(OCCC(=O)NCC(=O)Nc2cccc(C)c2C)c1	-17.0%	-0.2	-1.7%	-9.9%	-26.0%
Oc1c(Cl)cc(Cl)c2cccnc12	18.4µM*	125.9	u	20.6µM*	8.2µM*
